# Results as given in publication PMC8384837, “Expanding the binding specificity for RNA recognition by a PUF domain”.
# Substitutions are numbered along the chain they refer to.
# Assays:
# Test in all cases: yeast three-hybrid, YBZ-1, SC-Leu-His + 0.5 mM 3-AT, 4 days
# Settings in all cases: tags: N-Gal4 AD-HA kept; label: inside an RPR1-promoter hybrid RNA with tandem MS2 sites; ssRNA
# [1] = biological target: PUM1 PUF domain R3-FRA (Homo sapiens, UniProt Q14671 828-1176, C935F;Q939A)
# Method in brief: (§1)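 Pumilio-1 PUF domain libraries, randomized at the three base-contacting residues of each repeat, were co-expressed with matching RNA elements from a centromeric plasmid in strain YBZ-1, which carries a LexA–MS2 coat fusion and a HIS3 reporter. Transformants grew for four days on SC-Leu (input) or on SC-Leu-His + 0.5 mM 3-AT (selection), and the repeat regions were PCR-amplified and Illumina-sequenced. The interaction score is the log change in variant frequency from input to selection. That logarithm is base 2, with a pseudocount of 1 where a variant was absent.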
# [2] = biological target: T1, PUM1 PUF domain R6-SYR (Homo sapiens, UniProt Q14671 828-1176, N1043S;Q1047R)
# T1 sequence: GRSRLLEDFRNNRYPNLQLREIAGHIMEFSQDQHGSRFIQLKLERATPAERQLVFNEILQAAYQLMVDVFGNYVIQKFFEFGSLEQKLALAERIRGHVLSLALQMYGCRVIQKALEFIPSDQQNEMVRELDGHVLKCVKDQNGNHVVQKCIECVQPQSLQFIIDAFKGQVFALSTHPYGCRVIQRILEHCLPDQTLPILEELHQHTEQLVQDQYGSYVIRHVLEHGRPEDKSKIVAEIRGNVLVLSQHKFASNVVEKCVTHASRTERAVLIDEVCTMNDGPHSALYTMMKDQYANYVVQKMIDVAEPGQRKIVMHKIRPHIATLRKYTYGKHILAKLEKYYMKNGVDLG
# Method in brief: as §1
# [3] = biological target: PUM1 PUF domain R5-MRD (Homo sapiens, UniProt Q14671 828-1176, C1007M;Q1011D)
# Method in brief: as §1
# [4] = biological target: PUM1 PUF domain R5-RRA (Homo sapiens, UniProt Q14671 828-1176, C1007R;Q1011A)
# Method in brief: as §1
# [5] = biological target: PUM1 PUF domain R5-LFS (Homo sapiens, UniProt Q14671 828-1176, C1007L;R1008F;Q1011S)
# Method in brief: as §1
# [6] = biological target: PUM1 PUF domain R5-LYL (Homo sapiens, UniProt Q14671 828-1176, C1007L;R1008Y;Q1011L)
# Method in brief: as §1
# [7] = biological target: PUM1 PUF domain R2-LWL (Homo sapiens, UniProt Q14671 828-1176, N899L;Y900W;Q903L)
# Method in brief: as §1
# [8] = biological target: PUM1 PUF domain R8-QYG (Homo sapiens, UniProt Q14671 828-1176, N1122Q;Q1126G)
# Method in brief: as §1
# [9] = biological target: PUM1 PUF domain R5-STR (Homo sapiens, UniProt Q14671 828-1176, C1007S;R1008T;Q1011R)
# Method in brief: as §1
# [10] = biological target: PUM1 PUF domain R5-AFF (Homo sapiens, UniProt Q14671 828-1176, C1007A;R1008F;Q1011F)
# Method in brief: as §1
# [11] = biological target: PUM1 PUF domain R1-RFC (Homo sapiens, UniProt Q14671 828-1176, S863R;R864F;Q867C)
# Method in brief: as §1
# [12] = biological target: PUM1 PUF domain R1-MWR (Homo sapiens, UniProt Q14671 828-1176, S863M;R864W;Q867R)
# Method in brief: as §1
# [13] = biological target: PUM1 PUF domain R5-TGR (Homo sapiens, UniProt Q14671 828-1176, C1007T;R1008G;Q1011R)
# Method in brief: as §1
# [14] = biological target: PUM1 PUF domain R5-KRN (Homo sapiens, UniProt Q14671 828-1176, C1007K;Q1011N)
# Method in brief: as §1
# [15] = biological target: PUM1 PUF domain R1-KWC (Homo sapiens, UniProt Q14671 828-1176, S863K;R864W;Q867C)
# Method in brief: as §1
# [16] = biological target: T2, PUM1 PUF domain R6-YRI (Homo sapiens, UniProt Q14671 828-1176, N1043Y;Y1044R;Q1047I)
# T2 sequence: T1 sequence with S216Y, Y217R, R220I
# Method in brief: as §1
# [17] = biological target: T3, PUM1 PUF domain R6-KWG (Homo sapiens, UniProt Q14671 828-1176, N1043K;Y1044W;Q1047G)
# T3 sequence: T1 sequence with S216K, Y217W, R220G
# Method in brief: as §1
# [18] = biological target: PUM1 PUF domain R3-PHL (Homo sapiens, UniProt Q14671 828-1176, C935P;R936H;Q939L)
# Method in brief: as §1
# [19] = biological target: PUM1 PUF domain R4-MNA (Homo sapiens, UniProt Q14671 828-1176, N971M;H972N;Q975A)
# Method in brief: as §1
# [20] = biological target: PUM1 PUF domain R2-KRA (Homo sapiens, UniProt Q14671 828-1176, N899K;Y900R;Q903A)
# Method in brief: as §1
sequence,measurement,setting,value
GGCUAGAACUAGUGGAUCCCCCGGCGCCCGGCGGCUCGAGCCCGGGUAAGUGUAAGUAGUCUGCAUGCCGCCGGGCGCCAUGCCUGCAGGUCGACUCUAGAAAACAUG,binding signal,[1],5.49 log2 enrichment (interaction score)
GGCUAGAACUAGUGGAUCCCCCGGCGCCCGGCGGCUCGAGCCCGGGUAAGUGCAAAUAGUCUGCAUGCCGCCGGGCGCCAUGCCUGCAGGUCGACUCUAGAAAACAUG,binding signal,[2],6.87 log2 enrichment (interaction score)
GGCUAGAACUAGUGGAUCCCCCGGCGCCCGGCGGCUCGAGCCCGGGUAAGUGUAAAUAGUCUGCAUGCCGCCGGGCGCCAUGCCUGCAGGUCGACUCUAGAAAACAUG,binding signal,[3],2.65 log2 enrichment (interaction score)
same,binding signal,[4],1.06 log2 enrichment (interaction score)
same,binding signal,[5],2.29 log2 enrichment (interaction score)
same,binding signal,[2],6.46 log2 enrichment (interaction score)
same,binding signal,[6],2.85 log2 enrichment (interaction score)
same,binding signal,[7],1.87 log2 enrichment (interaction score)
same,binding signal,[8],3.24 log2 enrichment (interaction score)
same,binding signal,[9],1.08 log2 enrichment (interaction score)
same,binding signal,[10],2.83 log2 enrichment (interaction score)
GGCUAGAACUAGUGGAUCCCCCGGCGCCCGGCGGCUCGAGCCCGGGUAAGUGUAAAUCGUCUGCAUGCCGCCGGGCGCCAUGCCUGCAGGUCGACUCUAGAAAACAUG,binding signal,[11],3.46 log2 enrichment (interaction score)
same,binding signal,[12],3.03 log2 enrichment (interaction score)
GGCUAGAACUAGUGGAUCCCCCGGCGCCCGGCGGCUCGAGCCCGGGUAAGUGUCAAUAGUCUGCAUGCCGCCGGGCGCCAUGCCUGCAGGUCGACUCUAGAAAACAUG,binding signal,[13],5.8 log2 enrichment (interaction score)
same,binding signal,[4],4.67 log2 enrichment (interaction score)
same,binding signal,[14],4.24 log2 enrichment (interaction score)
same,binding signal,[9],5.88 log2 enrichment (interaction score)
GGCUAGAACUAGUGGAUCCCCCGGCGCCCGGCGGCUCGAGCCCGGGUAAGUGUAAAUUGUCUGCAUGCCGCCGGGCGCCAUGCCUGCAGGUCGACUCUAGAAAACAUG,binding signal,[15],3.86 log2 enrichment (interaction score)
same,binding signal,[12],3.06 log2 enrichment (interaction score)
GGCUAGAACUAGUGGAUCCCCCGGCGCCCGGCGGCUCGAGCCCGGGUAAGUGUUAAUAGUCUGCAUGCCGCCGGGCGCCAUGCCUGCAGGUCGACUCUAGAAAACAUG,binding signal,[3],2.48 log2 enrichment (interaction score)
same,binding signal,[5],1.78 log2 enrichment (interaction score)
GGCUAGAACUAGUGGAUCCCCCGGCGCCCGGCGGCUCGAGCCCGGGUAAGCGUAAAUAGUCUGCAUGCCGCCGGGCGCCAUGCCUGCAGGUCGACUCUAGAAAACAUG,binding signal,[8],3.1 log2 enrichment (interaction score)
GGCUAGAACUAGUGGAUCCCCCGGCGCCCGGCGGCUCGAGCCCGGGUAAGUGUAAAAAGUCUGCAUGCCGCCGGGCGCCAUGCCUGCAGGUCGACUCUAGAAAACAUG,binding signal,[7],6.07 log2 enrichment (interaction score)
GGCUAGAACUAGUGGAUCCCCCGGCGCCCGGCGGCUCGAGCCCGGGUAAGUGAAAAUAGUCUGCAUGCCGCCGGGCGCCAUGCCUGCAGGUCGACUCUAGAAAACAUG,binding signal,[16],3.61 log2 enrichment (interaction score)
same,binding signal,[17],5.8 log2 enrichment (interaction score)
GGCUAGAACUAGUGGAUCCCCCGGCGCCCGGCGGCUCGAGCCCGGGUAAGUGUGAAUAGUCUGCAUGCCGCCGGGCGCCAUGCCUGCAGGUCGACUCUAGAAAACAUG,binding signal,[4],1.09 log2 enrichment (interaction score)
same,binding signal,[5],1.48 log2 enrichment (interaction score)
GGCUAGAACUAGUGGAUCCCCCGGCGCCCGGCGGCUCGAGCCCGGGUAAGUGUAAUUAGUCUGCAUGCCGCCGGGCGCCAUGCCUGCAGGUCGACUCUAGAAAACAUG,binding signal,[1],1.3 log2 enrichment (interaction score)
same,binding signal,[18],4.16 log2 enrichment (interaction score)
GGCUAGAACUAGUGGAUCCCCCGGCGCCCGGCGGCUCGAGCCCGGGUAAGUGUAUAUAGUCUGCAUGCCGCCGGGCGCCAUGCCUGCAGGUCGACUCUAGAAAACAUG,binding signal,[19],4.12 log2 enrichment (interaction score)
GGCUAGAACUAGUGGAUCCCCCGGCGCCCGGCGGCUCGAGCCCGGGUAAGUGUAAAGAGUCUGCAUGCCGCCGGGCGCCAUGCCUGCAGGUCGACUCUAGAAAACAUG,binding signal,[20],4.63 log2 enrichment (interaction score)
